# In PubChem BioAssay (EPA / NIEHS):
# Active and inactive are the calls of the source. Rule for the calls: active = hit-call score of the fitted dose curve at least 0.9, where 1 is the maximum; inactive = score below 0.9.
# Read-out: sulfotransferase 2A1 (SULT2A1), SULT2A1 (gene 6822)
# Experiment: LTEA_HepaRG_SULT2A1: Life Technologies and Expression Analysis (LTEA) Assay for sulfotransferase 2A1 (SULT2A1) using HepaRG (AID 2283531)
# Conditions: mRNA level, 48 h; actives raise or lower the signal
# How it was run: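 HepaRG, 48 h chemical exposure, 8-pt half-log curve from 100 uM in 0.5% DMSO, duplicates. Readout: TaqMan qRT-PCR of SULT2A1 mRNA, housekeeping-normalized. Bidirectional fit vs DMSO baseline.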
SMILES,AC50,outcome
CCN(CC)CCNc1ccc(CNC=O)c2sc3ccc(OC)cc3c(=O)c12,76 µM (active),
N#C[C@@H]1CC(F)(F)CN1C(=O)CNC1CC2CCC(C1)N2c1ncccn1 (stereo partly specified),,inactive
CN(C)C=O,,inactive
O=C(OCCOCCOC(=O)c1ccccc1)c1ccccc1,,inactive
CCCCCCCCC(=O)O,,inactive
CC[C@H](c1ccc(O)cc1)[C@@H](CC)c1ccc(O)cc1,79.7 µM (active),
CC(C)(C)c1ccc(O)c(C(C)(C)C)c1,,inactive
O=[N+]([O-])c1ccc(O)cc1,,inactive
CCCCOCCO,,inactive
OCCC(F)(F)C(F)(F)C(F)(F)C(F)(F)C(F)(F)C(F)(F)F,,inactive
CCC(C)(C)C1CCC(O)CC1 (stereo unspecified),,inactive
NC(=O)N1C(=O)C(C(=O)c2cc(Cl)cs2)c2cc(F)c(Cl)cc21 (stereo unspecified),34.2 µM (active),
CCCCCCC(=O)O,,inactive
ClC1=C(Cl)C(Cl)(Cl)C(Cl)=C1Cl,,inactive
COCC(C)OCC(C)O (stereo unspecified),,inactive
C[C@@H]1C[C@H]2[C@@H]3CCC4=CC(=O)C=C[C@]4(C)[C@@]3(F)[C@@H](O)C[C@]2(C)[C@@]1(O)C(=O)COP(=O)(O)O,,inactive
CCCCC(CC)COC(=O)CCCCC(=O)OCc1ccccc1 (stereo unspecified),,inactive

SMILES,AC50,outcome
O=C(O)Cc1cc(I)c(Oc2cc(I)c(O)c(I)c2)c(I)c1,52.4 µM (active),
CCC(=C(c1ccc(O)cc1)c1ccc(OCCN(C)C)cc1)c1ccccc1,85.5 µM (active),
CCc1nn(C2CCCCC2)c2cc(C3(C#N)CCC(C(=O)O)CC3)ccc12 (stereo unspecified),80.4 µM (active),
CCCCCCCCOC(=O)CCCCCCCCC(=O)OCCCCCCCC,,inactive
Oc1cccc(O)c1,,inactive
CCc1ccc(CCOc2ccc(CC3SC(=O)NC3=O)cc2)nc1 (stereo unspecified),81.1 µM (active),
OCCC(F)(F)C(F)(F)C(F)(F)C(F)(F)C(F)(F)C(F)(F)C(F)(F)C(F)(F)F,,inactive
O=C(O)c1ccccc1C(c1ccc(O)cc1)c1ccc(O)cc1,,inactive
CCCCCCCCCCCCc1ccccc1S(=O)(=O)O,83.4 µM (active),
Cc1oc(-c2ccccc2)nc1CCOc1ccc(C[C@H](Nc2ccccc2C(=O)c2ccccc2)C(=O)O)cc1,23.4 µM (active),
c1ccc2c(c1)ccc1ccccc12,,inactive
CCCCC(CC)COC(=O)CCCCC(=O)OCC(CC)CCCC (stereo unspecified),,inactive
CC(C)CCCCCCOC(=O)CCCCC(=O)OCCCCCCC(C)C,,inactive
COc1ccc([N+](=O)[O-])cc1N,,inactive
Cc1cc(CCN2CCN(c3nsc4ccccc34)CC2)cc2c1NC(=O)CC2(C)C,85.8 µM (active),
CCCOc1sc(C(=O)N2CCC(c3cc(CN)ccc3F)CC2)c(C)c1Br,,inactive

# Read-out: Transforming Growth Factor (TGFA), TGFA (gene 7039)
# Experiment: LTEA_HepaRG_TGFA: Life Technologies and Expression Analysis (LTEA) Assay for Transforming Growth Factor (TGFA) using HepaRG (AID 2283532)
# Conditions: mRNA level, 48 h; actives raise or lower the signal
# How it was run: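 Differentiated HepaRG cells exposed 48 hours in serum-free induction medium, 0.5% DMSO vehicle, 8-point half-log series from 100 uM, in duplicate. TGFA mRNA by TaqMan qRT-PCR, normalised to ACTB, GAPDH, POLR2A; bidirectional fit versus DMSO.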
SMILES,AC50,outcome
CCN(CC)CCNc1ccc(CNC=O)c2sc3ccc(OC)cc3c(=O)c12,12.5 µM (active),
N#C[C@@H]1CC(F)(F)CN1C(=O)CNC1CC2CCC(C1)N2c1ncccn1 (stereo partly specified),,inactive
CN(C)C=O,,inactive
O=C(OCCOCCOC(=O)c1ccccc1)c1ccccc1,,inactive
CCCCCCCCC(=O)O,,inactive
CC[C@H](c1ccc(O)cc1)[C@@H](CC)c1ccc(O)cc1,,inactive
CC(C)(C)c1ccc(O)c(C(C)(C)C)c1,,inactive
O=[N+]([O-])c1ccc(O)cc1,,inactive
CCCCOCCO,,inactive
OCCC(F)(F)C(F)(F)C(F)(F)C(F)(F)C(F)(F)C(F)(F)F,,inactive
CCC(C)(C)C1CCC(O)CC1 (stereo unspecified),,inactive
NC(=O)N1C(=O)C(C(=O)c2cc(Cl)cs2)c2cc(F)c(Cl)cc21 (stereo unspecified),89.3 µM (active),
CCCCCCC(=O)O,,inactive
ClC1=C(Cl)C(Cl)(Cl)C(Cl)=C1Cl,,inactive
COCC(C)OCC(C)O (stereo unspecified),,inactive
C[C@@H]1C[C@H]2[C@@H]3CCC4=CC(=O)C=C[C@]4(C)[C@@]3(F)[C@@H](O)C[C@]2(C)[C@@]1(O)C(=O)COP(=O)(O)O,,inactive
CCCCC(CC)COC(=O)CCCCC(=O)OCc1ccccc1 (stereo unspecified),,inactive

SMILES,AC50,outcome
O=C(O)Cc1cc(I)c(Oc2cc(I)c(O)c(I)c2)c(I)c1,,inactive
CCC(=C(c1ccc(O)cc1)c1ccc(OCCN(C)C)cc1)c1ccccc1,,inactive
CCc1nn(C2CCCCC2)c2cc(C3(C#N)CCC(C(=O)O)CC3)ccc12 (stereo unspecified),65.5 µM (active),
CCCCCCCCOC(=O)CCCCCCCCC(=O)OCCCCCCCC,,inactive
Oc1cccc(O)c1,,inactive
CCc1ccc(CCOc2ccc(CC3SC(=O)NC3=O)cc2)nc1 (stereo unspecified),24 µM (active),
OCCC(F)(F)C(F)(F)C(F)(F)C(F)(F)C(F)(F)C(F)(F)C(F)(F)C(F)(F)F,,inactive
O=C(O)c1ccccc1C(c1ccc(O)cc1)c1ccc(O)cc1,,inactive
CCCCCCCCCCCCc1ccccc1S(=O)(=O)O,32.5 µM (active),
Cc1oc(-c2ccccc2)nc1CCOc1ccc(C[C@H](Nc2ccccc2C(=O)c2ccccc2)C(=O)O)cc1,0.0617 µM (active),
c1ccc2c(c1)ccc1ccccc12,,inactive
CCCCC(CC)COC(=O)CCCCC(=O)OCC(CC)CCCC (stereo unspecified),,inactive
CC(C)CCCCCCOC(=O)CCCCC(=O)OCCCCCCC(C)C,,inactive
COc1ccc([N+](=O)[O-])cc1N,,inactive
Cc1cc(CCN2CCN(c3nsc4ccccc34)CC2)cc2c1NC(=O)CC2(C)C,,inactive
CCCOc1sc(C(=O)N2CCC(c3cc(CN)ccc3F)CC2)c(C)c1Br,,inactive
